Measurements: PubChem BioAssay (NCI)
The panel holds about 83,000 compounds, 20% with a hit somewhere; the sample as a whole holds those more often.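 Single-concentration screen, 48 h exposure, 96-well plates. Endpoint: percent growth. Below 10 = active.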 Calls of active or inactive are those of the source.

The compounds below were run on UACC-62 melanoma (assay: NCI-60 one-dose screen, 48 h (100 = growth as untreated, 0 = no growth, -100 = all killed)). Conditions: 10 µM unless noted.
Description: Growth inhibition of the UACC-62 human tumor cell line is measured as a screen for anti-cancer activity. Cells are grown in 96 well plates and exposed to the test compound for 48 hours. Compounds are tested at a single concentration, which is 10^-5 M for most compounds. The reported endpoint is percent growth (GI% or GIPRCNT), where numbers from 0 - 100% represent growth inhibition, and numbers from -100% - 0 represent cell death. For example, a value of 40 represents 60% growth inhibition. A value of 0 means no net growth occurred over the course of the experiment. A value of -40 indicates 40% of cells at the beginning of the experiment died by the end of the experiment. A value of -100 means all cells are dead at the end of the experiment.
NCI-60 Human Tumor Cell Lines Screen was performed using the standard one-dose NCI protocol, which is described in more detail at https://dtp.cancer.gov/discovery_development/nci-60/default.htm.
Compounds with GIPRCNT values below 10 were considered active. Activity score was based on GIPRCNT using the following formula: […]
Score is 0 for GIPRCNT values of 100 or above, 50 for GIPRCNT values of 0, and 100 for GIPRCNT values of -100.

**Q.** How did the growth turn out when `OC1CCN(CCCOc2c3ccccc3nc3c2oc2ccc(Cl)cc23)CC1` was run?
**A.** -19.5% (active)

**Q.** `COc1cc(/C=C/C(=O)c2ccccc2)ccc1Oc1nc(NCCO)nc(N2CCOCC2)n1` was tested. Which growth did it give?
**A.** 92.9% (inactive)

**Q.** For `C#Cc1nc(C2=C(C)C(OC(C)=O)/C(=N/OC(C)=O)C2)cs1` (stereo not given), which growth is on record?
**A.** 11.3% (inactive)

**Q.** Which growth does the source give for `CCCCN1C(=O)/C(=c2\sc3n(c2=O)C2C(NN=3)N(CC)C(=O)N2CC)c2cc(Cl)ccc21` (stereo not given) here?
**A.** 47.5% (inactive)

**Q.** With `CC(C)(O)c1cncc(-c2ccc3ncnc(N4CCc5cc(F)c(Cl)cc54)c3c2)c1` as the compound, how does the growth read?
**A.** 5.48% (active)

**Q.** How did the growth turn out when `COc1ccc2[nH]cc(-c3cc(N)n4nc(-c5c[nH]c6ccc(OC)cc56)cc4n3)c2c1` was run?
**A.** -53.4% (active)

**Q.** Which growth does the source give for `COc1cc2nc(-c3ccc(Cl)cc3)cc(OCCCNCC3CCCO3)c2cc1OC` (stereo not given) here?
**A.** -56.2% (active)

**Q.** How did the growth turn out when `CN(C)c1ccc(/C=c2\sc3nc4ccccc4n3c2=O)cc1` was run?
**A.** 96.5% (inactive)

**Q.** How did the growth turn out when `Clc1ccc2c(NCCCn3ccnc3)c3oc4ccc(Cl)cc4c3nc2c1` was run?
**A.** 94.6% (inactive)

**Q.** How did the growth turn out when `Cn1cc(-c2cc(N)n3nc(-c4cn(C)c5ccc(Br)cc45)cc3n2)c2cc(Br)ccc21` was run?
**A.** 92.1% (inactive)

**Q.** How did the growth turn out when `Clc1ccc2c(OCCCN3CCOCC3)c3oc4ccccc4c3nc2c1` was run?
**A.** 33.6% (inactive)

**Q.** Which growth does the source give for `CCOC(=O)c1c(Nc2ccccc2)nn2c(N)c(C#N)c(-c3ccccc3)nc12` here?
**A.** 83.4% (inactive)

**Q.** For `CCOC(=O)c1sc(N)c(C(=O)OCC)c1C`, which growth is on record?
**A.** 57.7% (inactive)

**Q.** Which growth does the source give for `COc1ccc(-c2csc(N/N=C/c3c(-c4ccc(S(C)(=O)=O)cc4)nc4ccccn34)n2)cc1` here?
**A.** 102% (inactive)

**Q.** For `CCN1C(=S)N(CC)C2C1NN=C1SC(c3ccccc3)=CC(=O)N12` (stereo not given), which growth is on record?
**A.** 92.6% (inactive)

**Q.** `O=[N+]([O-])c1ccc(O)c2ncccc12` was tested. Which growth did it give?
**A.** 10.5% (inactive)

**Q.** `Nc1nc(N)c2c(n1)NC(c1ccc(F)cc1)CC(c1ccc(Nc3nc(NCCO)nc(Nc4ccc(Cl)cc4)n3)cc1)=N2` (stereo not given) was tested. Which growth did it give?
**A.** 49.8% (inactive)

**Q.** For `C[C@@H](Nc1c(C#N)cnc2ccc(-c3cnc(N)nc3)cc12)c1ccccc1`, which growth is on record?
**A.** -9.74% (active)

**Q.** How did the growth turn out when `Cc1ccccc1NC(=O)/C=C/c1ccc(OCCOc2ccc3c(C)cc(=O)oc3c2)cc1` was run?
**A.** 91.6% (inactive)

**Q.** For `COc1cc(/C=C/C(=O)c2ccc(F)cc2)ccc1Oc1nc(NCCO)nc(N2CCOCC2)n1`, which growth is on record?
**A.** 57.2% (inactive)

**Q.** With `COc1ccc(CNS(=O)(=O)/N=C2\NC(=O)NC2=C(Cl)Cl)cc1` as the compound, how does the growth read?
**A.** 27.4% (inactive)

**Q.** `CN(C)c1ccc(-c2c(NC(C)(C)C)nc3c(OCCc4ccccc4)cccn23)cc1` was tested. Which growth did it give?
**A.** 35.1% (inactive)

**Q.** `NS(=O)(=O)c1cccc(Nc2nc(SCC(=O)c3ccc(Br)cc3)nc3ccccc23)c1` was tested. Which growth did it give?
**A.** 59.1% (inactive)

**Q.** `N#Cc1c(-c2ccc(Cl)cc2)nc2c(-c3ccccc3)c(Nc3ccccc3)nn2c1N` was tested. Which growth did it give?
**A.** 62.8% (inactive)

**Q.** `C/C(=C(/c1ccc(Cl)cc1)c1ccc(OCCN)cc1)c1ccc(C)cc1` was tested. Which growth did it give?
**A.** 88.6% (inactive)

**Q.** `COc1ccc(/C=C2\SC(=Nc3cc(C)[nH]n3)NC2=O)cc1` was tested. Which growth did it give?
**A.** 90.6% (inactive)

**Q.** With `O=c1[nH]c2ccc(Cl)cc2cc1CSc1ccccc1Nc1nccc(-c2ccc(Cl)cc2)n1` as the compound, how does the growth read?
**A.** 75.9% (inactive)

**Q.** With `COc1ccc(NC(=O)c2sc3nc(-c4cnccn4)cc(-c4cccs4)c3c2N)cc1` as the compound, how does the growth read?
**A.** 32.7% (inactive)

**Q.** For `Cc1cccc2sc(/N=C(\N)C(Cl)(Cl)Cl)nc12`, which growth is on record?
**A.** 97.6% (inactive)

**Q.** `O=C1NC(=C(Cl)Cl)/C(=N/S(=O)(=O)N2CCCCC2CC2(C(F)(F)F)N=N2)N1` (stereo not given) was tested. Which growth did it give?
**A.** 38.4% (inactive)

**Q.** How did the growth turn out when `O=C1Nc2cc(Cl)ccc2/C1=C\c1ccc(OCc2ccc(Br)cc2F)cc1` was run?
**A.** -74.3% (active)

**Q.** For `COc1ccc(-c2nn3c(-c4ccccc4F)nnc3s2)cc1`, which growth is on record?
**A.** 51.1% (inactive)

**Q.** `CN1C(=O)N(c2ccccc2)C2N=C(N/N=C/c3ccccc3)SC21` (stereo not given) was tested. Which growth did it give?
**A.** 44.4% (inactive)

**Q.** With `CCCSc1nc(Nc2ccc(/C(C)=N\NC(N)=S)cc2)c(C#N)c(-c2ccc(OC)cc2)n1` as the compound, how does the growth read?
**A.** 87.7% (inactive)

**Q.** With `COc1cc(-c2nc3ccc(-c4nnc(SCC(=O)Nc5ccc(C(C)=O)cc5)o4)cc3[nH]2)cc(OC)c1OC` as the compound, how does the growth read?
**A.** 93.2% (inactive)

**Q.** For `NC(=O)c1c(NC(=O)c2ccc(C3CCCCC3)cc2)sc2c1CCC(=O)C2`, which growth is on record?
**A.** 26.4% (inactive)

**Q.** `N#Cc1c(-c2ccc(Cl)cc2)nc(SCc2ccc([N+](=O)[O-])cc2)nc1N1CCNCC1` was tested. Which growth did it give?
**A.** 12.5% (inactive)

**Q.** For `CS(=O)(=O)c1ccc(-c2nc3ccccn3c2/C=N/Nc2nc(-c3ccc(Br)cc3)cs2)cc1`, which growth is on record?
**A.** 102% (inactive)

**Q.** How did the growth turn out when `CNC(=O)c1cc(-c2ccc(NC(=O)Nc3ccc(N4CCOCC4)c(C(F)(F)F)c3)cc2)nc2cccnc12` was run?
**A.** 64.3% (inactive)

**Q.** Which growth does the source give for `O=C1c2c(c3c4cc(Br)ccc4[nH]c3c3ccc4ccccc4c23)C(=O)N1CCO` here?
**A.** 72.6% (inactive)
